From PubChem
EPAC1 antagonist – antagonists of human EPAC1. O95398. EPAC1 GEF assay, Rap1b-BODIPY-GDP exchange fluorescence. Potency, µM (series often up to 115 µM), without a hit: top-dose activity change, negative = inhibition, most hits filed as inhibitors. 0.14% of 360,000 active;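 further: potency means the concentration at half of the fitted maximal effect; plate controls were vehicle for no effect and positive control for full effect; nearly all actives have a fitted effect of over 50% in size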
EPAC2 agonist – activates human EPAC2 exchange factor | EPAC2 activation, biochemical qHTS; response scale: 100% = 6.5 mM cAMP response | Potency, µM (titrated, usually from 154 µM), without a hit: at the highest dose activation, hits mostly activators | 0.079% of 360,000 active; further: potency means the concentration at half of the fitted maximal effect; nearly all actives have a fitted effect of over 50% in size
Target sequence (Q8WZA2 whole entry, looked up): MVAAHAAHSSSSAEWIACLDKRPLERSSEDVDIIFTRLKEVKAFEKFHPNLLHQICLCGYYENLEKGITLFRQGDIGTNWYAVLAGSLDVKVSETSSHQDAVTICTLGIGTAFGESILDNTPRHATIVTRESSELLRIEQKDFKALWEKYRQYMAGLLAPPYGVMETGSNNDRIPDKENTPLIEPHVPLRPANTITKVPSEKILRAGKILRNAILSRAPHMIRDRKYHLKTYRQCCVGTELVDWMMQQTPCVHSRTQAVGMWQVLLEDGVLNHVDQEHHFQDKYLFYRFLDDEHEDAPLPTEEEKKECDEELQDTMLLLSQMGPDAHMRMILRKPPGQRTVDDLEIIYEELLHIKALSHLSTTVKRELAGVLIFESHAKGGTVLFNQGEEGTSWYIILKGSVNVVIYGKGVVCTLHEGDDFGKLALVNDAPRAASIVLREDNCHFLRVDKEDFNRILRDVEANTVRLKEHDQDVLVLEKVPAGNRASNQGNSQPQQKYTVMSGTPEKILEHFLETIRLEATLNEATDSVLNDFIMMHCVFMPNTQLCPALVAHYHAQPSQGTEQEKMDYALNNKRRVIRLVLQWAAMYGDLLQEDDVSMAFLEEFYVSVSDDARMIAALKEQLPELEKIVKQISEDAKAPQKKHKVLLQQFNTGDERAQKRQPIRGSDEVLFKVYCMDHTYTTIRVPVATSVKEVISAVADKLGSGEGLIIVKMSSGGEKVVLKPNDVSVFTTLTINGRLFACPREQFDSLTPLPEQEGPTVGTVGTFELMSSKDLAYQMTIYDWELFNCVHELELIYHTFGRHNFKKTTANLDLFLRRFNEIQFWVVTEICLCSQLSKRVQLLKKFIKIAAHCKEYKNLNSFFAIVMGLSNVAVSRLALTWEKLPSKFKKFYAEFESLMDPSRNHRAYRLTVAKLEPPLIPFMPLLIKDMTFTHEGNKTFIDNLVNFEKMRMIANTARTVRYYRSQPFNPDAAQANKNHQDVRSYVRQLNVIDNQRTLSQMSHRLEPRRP
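qHTS, titration series. 100 nM EPAC2 / 250 nM Rap1B-BODIPY-GDP / 50 uM GDP; RT; ex 480/em 540 nm, 5-min reads to 30 min. Norm. to 6.5 mM cAMP = activation.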
EPAC1 agonist – agonists of human EPAC1 | O95398 | EPAC1 agonist qHTS, biochemical assay; response scale: 100% = response to 6.5 mM cAMP | Potency, µM (doses to about 154 µM), for inactives: at the highest dose activation, actives largely listed as activators | 0.073% of 360,000 active; further: potency means the concentration at half of the fitted maximal effect; nearly all actives have a fitted effect of over 60% in size
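Fluorescent GDP-exchange assay: 100 nM EPAC1 with 250 nM Rap1B preloaded with BODIPY-GDP and 50 uM GDP; compounds tested as concentration series, 5 min at room temperature, then read every 5 min for 30 min (ex 480/em 540 nm); normalized to 6.5 mM cAMP.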
hERG WT inh – inhibitors of human wildtype KCNH2 potassium channel; Q12809; U2OS, BacMam KCNH2, thallium flux FluxOr; stronger effect = lower value; activity change, % at 1.84 µM; 0.37% of 340,000 active; AID 720551;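 active means maximum activity change below -70%; inconclusive means maximum activity change between -70% and -50%; inactive means maximum activity change above -50%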; further: on the % scale 0 is the no-effect control and ±100 the full control effect
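U2OS cells transduced with wild-type KCNH2 virus are loaded with FluxOr dye for 45 min, and thallium flux is measured in kinetic reads before and after stimulation buffer. Rate constants are normalized to DMSO controls.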
KCNH2 3.1 inh – KCNH2 3.1 (human) potassium channel inhibition | U2OS KCNH2 3.1, thallium flux FluxOr; stronger effect = lower value | 0.95% of 340,000 active | activity change, % (tested at about 1.8 µM) | AID 720553;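 active means maximum activity change below -70%; inconclusive means maximum activity change from -70% to -50%; inactive means maximum activity change above -50%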;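 further: thallium influx rate constant from kinetic fluorescence after stimulation buffer; on the % scale 0 is the no-effect control and ±100 the full control effect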
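Kinetic fluorescence (2 min after stimulation buffer) measures Tl+ influx through KCNH2 3.1 expressed by viral transduction in U2OS cells; the rate constant is normalized against DMSO controls serving as positive and negative references.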
EPAC2 antag – antagonists of human EPAC2. Q8WZA2. AID 720708. EPAC2 GEF exchange of Rap1B-BODIPY-GDP, fluorescence. 0.18% of 360,000 active. Potency, µM (highest dose often 114 µM), without a hit: top-dose activity, negative = inhibition, hits mostly inhibitors; further: potency means the concentration at half of the fitted maximal effect; on the % scale 0 is the no-effect control and ±100 the full control effect; nearly all actives have a fitted effect of over 45% in size
* marks the source's active call; other numbers are inactive results. In the library only some 1.4% were active in any assay of this set; here they are far more common. Unless noted, the call rests on the fitted dose curve; in most records, active means well fitted curve in the direction sought with a large enough effect; inconclusive means small, poorly fitted or top-dose-only effect, or another doubt; inactive means no such curve, though single readings can be large; an effect the other way counts as inactive or inconclusive.

What do the screens show for `COc1cc([N+](=O)[O-])ccc1-c1ccc(/C=N\n2cnnc2)o1`?
EPAC1 antagonist: -7%; EPAC2 agonist: 9%; EPAC1 agonist: 22%; hERG WT inh: 3; KCNH2 3.1 inh: -5; EPAC2 antag: 9%

Results for COc1ccc(S(=O)(=O)Nc2ccc(OCC(=O)O)cc2)c2ccccc12 ?
EPAC1 antagonist: -15%; EPAC2 agonist: 7%; EPAC1 agonist: 8%; hERG WT inh: 5; KCNH2 3.1 inh: -7; EPAC2 antag: 89µM*

What do the screens show for `Cc1ccc(S(=O)(=O)c2nnn3c2nc(NC2CCN(Cc4ccccc4)CC2)c2ccccc23)cc1C`?
EPAC1 antagonist: -7%; EPAC2 agonist: 11%; EPAC1 agonist: -3%; hERG WT inh: -13; KCNH2 3.1 inh: -81*; EPAC2 antag: -2%

How did COC1CC(N)C2OC(c3ccccc3)OCC2O1 (stereo not given) do in these assays?
EPAC1 antagonist: -1%; EPAC2 agonist: 4%; EPAC1 agonist: 3%; hERG WT inh: 6; KCNH2 3.1 inh: -2; EPAC2 antag: -3%

What do the screens show for `O=C(COC(=O)c1cc(S(=O)(=O)N2CCOCC2)ccc1O)Nc1cc(S(=O)(=O)N2CCCC2)ccc1Cl`?
EPAC1 antagonist: -25%; EPAC2 agonist: 9%; EPAC1 agonist: 4%; hERG WT inh: -146*; KCNH2 3.1 inh: -194*; EPAC2 antag: 1%

How did Cc1ccc2nc(NC(=O)C3CCN(S(=O)(=O)c4cccs4)CC3)sc2c1 do in these assays?
EPAC1 antagonist: -9%; EPAC2 agonist: 13%; EPAC1 agonist: 18%; hERG WT inh: 9; KCNH2 3.1 inh: -80*; EPAC2 antag: 4%

How did CCOC(=O)C1CCN(Cc2ccc(OCc3ccccc3)cc2)CC1 do in these assays?
EPAC1 antagonist: -6%; EPAC2 agonist: 18%; EPAC1 agonist: 8%; hERG WT inh: 7; KCNH2 3.1 inh: 4; EPAC2 antag: 4%

Results for Cc1ccc(CSc2[nH]c(=O)ncc2C)cc1 ?
EPAC1 antagonist: -2%; EPAC2 agonist: 16%; EPAC1 agonist: 7%; hERG WT inh: -14; KCNH2 3.1 inh: -8; EPAC2 antag: -4%

Results for Cc1ccc(-n2ncc3c2CC(C)(C)CC3NC(=O)C2CCOCC2)cc1 (stereo not given) ?
EPAC1 antagonist: 6%; EPAC2 agonist: -5%; EPAC1 agonist: -12%; hERG WT inh: 9; KCNH2 3.1 inh: -2; EPAC2 antag: 6%

How did CCOc1ccc(S(=O)(=O)N2CCOCC2)cc1NC(=O)CSCc1ccc(C)cc1 do in these assays?
EPAC1 antagonist: -25%; EPAC2 agonist: 15%; EPAC1 agonist: 7%; hERG WT inh: -25; KCNH2 3.1 inh: -19; EPAC2 antag: -9%

How did CC(C)C1Nc2ccc(S(N)(=O)=O)cc2C2C=CCC21 (stereo not given) do in these assays?
EPAC1 antagonist: -7%; EPAC2 agonist: 7%; EPAC1 agonist: 7%; hERG WT inh: -2; KCNH2 3.1 inh: -8; EPAC2 antag: -8%

How did COc1ccc(NC(=O)c2cc(-c3ccccc3)on2)cc1OC do in these assays?
EPAC1 antagonist: -10%; EPAC2 agonist: 2%; EPAC1 agonist: -1%; hERG WT inh: 4; KCNH2 3.1 inh: -76*; EPAC2 antag: 4%

How did CC1CN(C(=O)CCC(=O)NCCCc2ccccc2)c2ccccc2O1 (stereo not given) do in these assays?
EPAC1 antagonist: -14%; EPAC2 agonist: 1%; EPAC1 agonist: -6%; hERG WT inh: 3; KCNH2 3.1 inh: 0; EPAC2 antag: 4%

Results for CCCCNc1c(-c2ccc(OC)c(SC(C)CC)c2)nc2cc(C)ccn12 (stereo not given) ?
EPAC1 antagonist: -24%; EPAC2 agonist: -7%; EPAC1 agonist: -23%; hERG WT inh: 3; KCNH2 3.1 inh: -82*; EPAC2 antag: inconclusive

Results for CCOc1ccc(N(CC(=O)NCc2ccc(OC)cc2)S(C)(=O)=O)cc1 ?
EPAC1 antagonist: 3%; EPAC2 agonist: -4%; EPAC1 agonist: -4%; hERG WT inh: 0; KCNH2 3.1 inh: -77*; EPAC2 antag: -17%

What do the screens show for `COc1ccc(NC(=O)c2nc[nH]c2C(=O)N2CCC(C)CC2)cc1`?
EPAC1 antagonist: 3%; EPAC2 agonist: 9%; EPAC1 agonist: 8%; EPAC2 antag: 6%

How did COc1ccc(CN(C)CC(=O)Nc2ccc(SC(F)F)cc2)cc1OC do in these assays?
EPAC1 antagonist: -12%; EPAC2 agonist: 4%; EPAC1 agonist: 2%; hERG WT inh: -38; KCNH2 3.1 inh: -98*; EPAC2 antag: -12%

What do the screens show for `CCNc1ncnc2[nH]ncc12`?
EPAC1 antagonist: 7%; EPAC2 agonist: -2%; EPAC1 agonist: 4%; hERG WT inh: -5; KCNH2 3.1 inh: 1; EPAC2 antag: 10%

Results for COc1ccc(OCC(=O)Nc2ccc3c(c2)nc(CCN2CCN(c4ccccn4)CC2)n3C)cc1 ?
EPAC1 antagonist: -4%; EPAC2 agonist: 3%; EPAC1 agonist: -6%; hERG WT inh: 29; KCNH2 3.1 inh: -5; EPAC2 antag: -3%

What do the screens show for `Cc1csc(=O)n1CCC(=O)OCc1nnc(-c2ccccc2Cl)o1`?
EPAC1 antagonist: -5%; EPAC2 agonist: 1%; EPAC1 agonist: -1%; hERG WT inh: -85*; KCNH2 3.1 inh: 3; EPAC2 antag: 10%

How did CCOc1ccc(/C=N/NC(=O)c2nnn(-c3nonc3N)c2CN(C)C2CCCCC2)cc1 do in these assays?
EPAC1 antagonist: 1%; EPAC2 agonist: -1%; EPAC1 agonist: 1%; hERG WT inh: -102*; KCNH2 3.1 inh: -26; EPAC2 antag: 5%

How did CC1CCCCN1C(=O)c1ccc(NC(=O)c2ccccc2Cl)cc1 (stereo not given) do in these assays?
EPAC1 antagonist: -20%; EPAC2 agonist: 4%; EPAC1 agonist: -4%; hERG WT inh: -202*; KCNH2 3.1 inh: inconclusive; EPAC2 antag: 4%

Results for Cc1ccc(S(=O)(=O)Nc2ccc(C(=O)N3CCCC3)cc2)c(C)c1NS(C)(=O)=O ?
EPAC1 antagonist: 12%; EPAC2 agonist: 4%; EPAC1 agonist: 0%; hERG WT inh: 7; KCNH2 3.1 inh: 5; EPAC2 antag: 10%

How did CCCCCC(=O)N1CC2(CC(c3cccc(NC(=O)COc4ccc(Cl)cc4)c3)=NO2)C[C@@H]1C(N)=O (stereo not given in full) do in these assays?
EPAC1 antagonist: -2%; EPAC2 agonist: 6%; EPAC1 agonist: -9%; hERG WT inh: -91*; KCNH2 3.1 inh: -74*; EPAC2 antag: 2%
